Laboratory results from PubChem BioAssay (NCATS).
Records with an inconclusive call do not appear. Where a call stands in place of a potency, no number is given. A number with no mark means an inactive call. Activity calls are given as the source filed them. Calls follow the shape of the dose curve; as a rule, active = well fitted cell-killing curve with a large enough effect; inconclusive = small, poorly fitted or top-dose-only effect, or effect the other way; inactive = flat fitted curve, though single readings scatter.

Columns and labels:
Assay in all cases: Primary qHTS to identify gynecologic anti-cancer compounds using libraries of approved drugs and bioactive compounds (AID 1345084); also: nearly all actives have a fitted effect of over 55% in size
[1] = tested on: C33A; settings: Gynecologic cancer cell panel viability, ATPlite luminescence, 48 h; series mostly up to 57.5 µM
How it was run: (§1)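 Cytotoxicity screen measuring ATP content by luciferase luminescence. Each compound is applied at five concentrations for 48 h at 37 C with 5% CO2.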

[2] = tested on: CAOV3; settings: Gynecologic cancer cell panel viability, ATPlite luminescence, 48 h; series mostly up to 57.5 µM
How it was run: as §1

[3] = tested on: CASKI; settings: Gynecologic cancer cell panel viability, ATPlite luminescence, 48 h; series mostly up to 57.5 µM
How it was run: as §1

[4] = tested on: HeLa; settings: Gynecologic cancer cell panel viability, ATPlite luminescence, 48 h; series mostly up to 57.5 µM
How it was run: as §1

[5] = tested on: Hek293T; settings: Gynecologic cancer cell panel viability, ATPlite luminescence, 48 h, control line for the selectivity index; series mostly up to 57.5 µM
How it was run: as §1

[6] = tested on: JEG-3; settings: Gynecologic cancer cell panel viability, ATPlite luminescence, 48 h; series mostly up to 57.5 µM
How it was run: as §1

[7] = tested on: OV90; settings: Gynecologic cancer cell panel viability, ATPlite luminescence, 48 h; series mostly up to 57.5 µM
How it was run: as §1

[8] = tested on: PA-1; settings: Gynecologic cancer cell panel viability, ATPlite luminescence, 48 h; series mostly up to 57.5 µM
How it was run: as §1

[9] = tested on: SKOV3; settings: Gynecologic cancer cell panel viability, ATPlite luminescence, 48 h; series mostly up to 57.5 µM
How it was run: as §1

[10] = tested on: Tov-21-G; settings: Gynecologic cancer cell panel viability, ATPlite luminescence, 48 h; series mostly up to 57.5 µM
How it was run: as §1

[11] = tested on: Tov112D; settings: Gynecologic cancer cell panel viability, ATPlite luminescence, 48 h; series mostly up to 57.5 µM
How it was run: as §1

[12] = tested on: Es-2; settings: Gynecologic cancer cell panel viability, ATPlite luminescence, 48 h; series mostly up to 57.5 µM
How it was run: as §1
Potency is read from the fitted curve at half-maximal effect.

| SMILES | Potency [1] | Potency [2] | Potency [3] | Potency [4] | Potency [5] | Potency [6] | Potency [7] | Potency [8] | Potency [9] | Potency [10] | Potency [11] | Potency [12] |
| --- | --- | --- | --- | --- | --- | --- | --- | --- | --- | --- | --- | --- |
| CC1(C)CC[C@]2(C(=O)O[C@@H]3O[C@H](CO)[C@@H](O)[C@H](O)[C@H]3O)CC[C@]3(C)C(=CCC4[C@@]5(C)C[C@@H](O)[C@H](O)[C@@](C)(CO)C5CC[C@]43C)C2[C@@H]1O (stereo not given in full) | inactive | inactive | inactive | inactive | inactive | inactive | inactive | inactive | inactive | inactive | inactive |  |
| O=C(NOCC(O)CO)c1ccc(F)c(F)c1Nc1ccc(I)cc1F (stereo not given) | inactive | inactive | inactive | inactive | inactive | inactive |  |  | inactive |  | inactive |  |
| Cc1cnc(Nc2ccc(F)cc2Cl)nc1-c1c[nH]c(C(=O)NC(CO)c2cccc(Cl)c2)c1 (stereo not given) | inactive | inactive | inactive |  | inactive | inactive |  | 8.91 µM (active) | inactive |  | inactive | inactive |
| COc1ccc2c(OC)c3ccoc3nc2c1OC | inactive | inactive | inactive |  | inactive | inactive | inactive | inactive | inactive | inactive | inactive | inactive |
| COc1cc(O)cc(C)c1C(=O)O[C@H]1[C@@H](OC(C)=O)[C@H](n2ccc(=O)[nH]c2=O)O[C@@H]1CO | inactive | inactive | inactive | inactive |  | inactive | inactive | inactive | inactive | inactive | inactive | inactive |
| COc1c(/C=C/C(C)(C)O)ccc2c1C(=O)OCc1cc(C)cc(O)c1O2 | inactive | inactive | inactive | inactive |  | inactive | inactive | inactive |  | inactive | inactive | inactive |
| C=C1C(=O)O[C@@H]2C/C(C)=C\C(=O)/C=C(\C)[C@@H](OC(=O)/C(C)=C\C)[C@H](O)[C@@H]12 | 10 µM (active) | 7.94 µM (active) | inactive |  | 7.94 µM (active) | 7.08 µM (active) |  | 2.82 µM (active) | 11.2 µM (active) | 7.94 µM (active) | 11.2 µM (active) | 4.47 µM (active) |
| CC1=C(CCC(C)CC(=O)O)[C@@]2(C)CCCC(C)(C)C2CC1=O (stereo not given in full) | inactive | inactive | inactive | inactive |  | inactive | inactive | inactive | inactive | inactive | inactive | inactive |
| CC(C)CCC(=O)CC1c2ccccc2C(=O)N1c1ccc2ccc(Cl)nc2n1 (stereo not given) | inactive | inactive | inactive |  | inactive |  | inactive | inactive |  | inactive | 8.91 µM (active) | inactive |
| Cc1nc([C@](C)(O)CO)sc1-c1cnc(N)c(O[C@H](C)c2cc(F)ccc2-n2nccn2)c1 | inactive | inactive | inactive | 8.91 µM (active) |  | inactive |  | 11.2 µM (active) | inactive |  | inactive | inactive |
| CC(=O)O[C@@H]1C[C@H](O)[C@@]23CO[C@H](O)[C@]1(C)C2C[C@@H](O)[C@]1(C)C3C(=O)[C@H](OC(C)=O)[C@@]2(C)[C@H](c3ccoc3)C[C@H]3O[C@]321 (stereo not given in full) | 1.12 µM (active) | 1.12 µM (active) | inactive |  | 2.51 µM (active) | inactive |  | 0.562 µM (active) |  |  | 0.316 µM (active) | 0.501 µM (active) |
| C(#Cc1nc2ncccc2nc1OCCN1CCCC1)c1ccccc1 | 7.08 µM (active) | 7.08 µM (active) | 17.8 µM (active) |  | 10 µM (active) |  |  | 6.31 µM (active) | 14.1 µM (active) | 14.1 µM (active) | 14.1 µM (active) | 3.55 µM (active) |
| COc1cc(O)cc(C)c1C(=O)O[C@@H]1[C@H](O)[C@@H](CO)O[C@H]1n1ccc(=O)[nH]c1=O | inactive | inactive | inactive | inactive |  | inactive | inactive | 3.98 µM (active) | inactive |  | inactive |  |
| CCC(CC)C(=O)Nc1sc2c(c1C#N)CCC(C(C)(C)CC)C2 (stereo not given) | inactive | inactive | inactive | inactive |  | inactive | inactive | inactive |  | inactive | inactive | inactive |
